Values without a mark were called inactive. Records with an inconclusive call do not appear. The source made the active and inactive calls. Unless noted, the call rests on the fitted dose curve.

A short description of assay [1]: qHTS assay to identify small molecule agonists of the sonic hedgehog signaling (Shh) pathway (AID 1259368).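 Further: NIH/3T3-derived 3T3Gli1-Luc cells carrying a stable Gli1-driven firefly luciferase reporter; series mostly up to about 92 µM; nearly all actives have a fitted effect of over 15% in size.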 In a few lines: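 Luminescence was read after 30 min at room temperature with luciferase reagent. Before that, 3T3Gli1-Luc cells (NIH/3T3 clone, stable Gli1-Luc reporter; 2,000/well) were exposed to compounds for 24 hr at 37C, 5% CO2, compounds being added 4 hr post-plating.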
(Quantitative high-throughput screening tests each substance at several concentrations.)

Assay [2] deals with Estrogen receptor beta (Homo sapiens) (UniProt Q92731). In words: qHTS assay to identify small molecule agonists of the estrogen receptor beta (ER-beta) signaling pathway (AID 1259377; active means well fitted activation curve with a large enough effect in the signal ratio in the repeat runs, not every such curve was filed as active; the % refers to the signal ratio; further: potency means the concentration at half of the fitted maximal effect). In a few lines:
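ER-beta-UAS-bla HEK293T cells in medium with 2% charcoal-stripped FBS were exposed to compounds for 16 h at 37C. Beta-lactamase reporter activity was read as fluorescence after 2 h with LiveBLAzer B/G FRET substrate at room temperature.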

The nature of assay [3]: qHTS assay to identify small molecule agonists of the androgen receptor (AR) signaling pathway in the presence of an antagonist - cell viability counter screen (AID 1259379; active means well fitted curve in the direction sought with a large enough effect in the repeat runs; an effect the other way counts as inactive or inconclusive; further: nearly all actives have a fitted effect of over 25% in size; further: potency means the concentration at half of the fitted maximal effect;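 on activity change, negative = cytotoxicity: MDA-kb2 human breast cancer cells carrying an MMTV luciferase reporter; series mostly up to about 92 µM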). In a few lines: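 Cytotoxicity counter-screen run in the same wells as the nilutamide-challenged (3.0 µM final) AR agonist assay in MDA-kb2 cells. Compounds tested at 15 concentrations for 16 h, 37 °C without CO2; CellTiter-Fluor fluorescence read.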

Assay [4] in a line: qHTS assay to identify small molecule agonists of the estrogen receptor beta (ER-beta) signaling pathway - cell viability counter screen (AID 1259380; active means well fitted curve in the direction sought with a large enough effect in the repeat runs; an effect the other way counts as inactive or inconclusive; further: nearly all actives have a fitted effect of over 30% in size). An outline of the steps: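 Cell viability counter screen: CellTiter-Glo luminescence (30 min, room temperature) measured in the same wells as the beta-lactamase readout, after 16 hr compound exposure at 37C of ER-beta-bla HEK293T cells in 2% charcoal-stripped FBS medium.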

Assay [5] is described as follows: qHTS assay to identify small molecule antagonists of the estrogen receptor beta (ER-beta) signaling pathway - cell viability counter screen (AID 1259382; active means well fitted curve in the direction sought with a large enough effect in the repeat runs; an effect the other way counts as inactive or inconclusive; further: series mostly up to about 92 µM; nearly all actives have a fitted effect of over 55% in size). In a few lines: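 Cytotoxicity was measured in the same wells by CellTiter-Glo luminescence after 30 min at room temperature. Cells were ER-beta-bla HEK293T in charcoal-stripped serum, given compound together with 1 nM E2 and incubated 16 h at 37C.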

Assay [6] deals with Estrogen receptor (Homo sapiens) (UniProt P03372). In words: qHTS assay to identify small molecule agonists of the estrogen receptor alpha (ER-alpha) signaling pathway in the presence of an antagonist (AID 1259383). Further: top concentration of the series differs between compounds; nearly all actives have a fitted effect of over 15% in size. An outline of the steps:
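Agonist-mode confirmation run in the presence of 10.0nM (final) ICI-182,780 antagonist. The reporter was ERE-driven luciferase in VM7Luc4E2 cells, grown in charcoal-stripped serum. Cells were exposed to 15-concentration compound series for 22hr, then ONE-Glo luminescence was read.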

A short description of assay [7]: qHTS assay to identify small molecule agonists or antagonists of the thyroid stimulating hormone receptor (TSHR) signaling pathway - wild type cell line counter screen (AID 1259384). An outline of the steps:
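Wild-type Hek293 cells, 800/well, 18 h at 37C, then compound with Ro20-1724 for 30 min RT. cAMP by HTRF (cAMP-d2/anti-cAMP cryptate), 1 h RT, fluorescence read. 15 concentrations, triplicates.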

For assay [8], the target named is Estrogen receptor beta (Homo sapiens) (UniProt Q92731). In words: qHTS assay to identify small molecule antagonists of the estrogen receptor beta (ER-beta) signaling pathway (AID 1259378; active means well fitted inhibition curve with a large enough effect in the signal ratio in the repeat runs, not every such curve was filed as active; the % refers to the signal ratio). An outline of the steps:
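ER-beta-UAS-bla HEK293T cells in 2% charcoal-stripped FBS medium treated with compound plus 1nM final 17-beta-estradiol for 16 hr at 37C. Beta-lactamase reporter read by FRET substrate fluorescence after 2 hours at room temperature.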

Assay [9] in a line: qHTS assay to identify small molecule antagonists of the sonic hedgehog signaling (Shh) pathway (AID 1259369). Further: nearly all actives have a fitted effect of over 45% in size. In a few lines: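 Antagonist mode: compound added to 3T3 Gli1-Luc cells followed by conditioned-medium stimulation, 24 h at 37 C, 5% CO2. Inhibition taken as loss of Gli1-driven luciferase luminescence.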
Assay [10] deals with Androgen receptor (Homo sapiens) (UniProt P10275). In words: qHTS assay to identify small molecule agonists of the androgen receptor (AR) signaling pathway in the presence of an antagonist (AID 1259381). Further: nearly all actives have a fitted effect of over 15% in size. An outline of the steps:
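Agonist-mode confirmation run against 3.0 uM final nilutamide: compounds titrated at 15 concentrations onto MDA-kb2 MMTV-luciferase reporter cells. Luminescence measured with ONE-Glo following 16 hr incubation, 37C, 0% CO2.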
On the % scale 0 is the no-effect control and ±100 the full control effect.

Chain of Estrogen receptor (Homo sapiens) (P03372 whole entry, looked up): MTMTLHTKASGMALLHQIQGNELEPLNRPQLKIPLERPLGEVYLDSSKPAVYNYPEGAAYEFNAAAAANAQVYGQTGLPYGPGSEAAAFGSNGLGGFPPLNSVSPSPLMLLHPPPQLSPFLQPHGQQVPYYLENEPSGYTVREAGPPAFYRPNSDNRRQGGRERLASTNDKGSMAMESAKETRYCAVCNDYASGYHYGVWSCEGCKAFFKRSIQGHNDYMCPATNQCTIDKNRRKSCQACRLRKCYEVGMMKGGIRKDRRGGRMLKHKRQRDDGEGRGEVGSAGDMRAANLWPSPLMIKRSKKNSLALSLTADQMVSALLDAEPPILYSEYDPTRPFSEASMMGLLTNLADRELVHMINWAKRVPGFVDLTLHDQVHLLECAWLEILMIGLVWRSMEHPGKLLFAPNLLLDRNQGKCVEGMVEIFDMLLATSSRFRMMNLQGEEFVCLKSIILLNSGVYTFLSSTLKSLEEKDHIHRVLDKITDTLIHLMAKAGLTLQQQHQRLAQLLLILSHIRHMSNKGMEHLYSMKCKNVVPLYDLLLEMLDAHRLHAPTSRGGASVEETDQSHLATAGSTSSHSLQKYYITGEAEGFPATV
Chain of Estrogen receptor beta (Homo sapiens) (Q92731 whole entry, looked up): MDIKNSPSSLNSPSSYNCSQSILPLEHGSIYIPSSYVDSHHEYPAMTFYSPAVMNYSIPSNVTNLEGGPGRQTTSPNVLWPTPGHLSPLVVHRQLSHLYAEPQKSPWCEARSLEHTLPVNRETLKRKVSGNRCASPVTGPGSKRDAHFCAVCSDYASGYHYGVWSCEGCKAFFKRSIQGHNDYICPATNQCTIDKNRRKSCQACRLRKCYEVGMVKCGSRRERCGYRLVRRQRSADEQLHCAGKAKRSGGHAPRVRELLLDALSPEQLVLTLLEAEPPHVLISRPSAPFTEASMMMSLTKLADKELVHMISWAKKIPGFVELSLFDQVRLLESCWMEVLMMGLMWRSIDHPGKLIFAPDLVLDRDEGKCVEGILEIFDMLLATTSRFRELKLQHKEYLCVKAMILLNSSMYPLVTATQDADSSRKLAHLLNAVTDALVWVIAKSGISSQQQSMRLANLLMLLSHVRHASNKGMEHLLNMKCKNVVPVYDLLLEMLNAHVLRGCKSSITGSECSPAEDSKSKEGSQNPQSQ
Chain of Androgen receptor (Homo sapiens) (P10275 whole entry, looked up): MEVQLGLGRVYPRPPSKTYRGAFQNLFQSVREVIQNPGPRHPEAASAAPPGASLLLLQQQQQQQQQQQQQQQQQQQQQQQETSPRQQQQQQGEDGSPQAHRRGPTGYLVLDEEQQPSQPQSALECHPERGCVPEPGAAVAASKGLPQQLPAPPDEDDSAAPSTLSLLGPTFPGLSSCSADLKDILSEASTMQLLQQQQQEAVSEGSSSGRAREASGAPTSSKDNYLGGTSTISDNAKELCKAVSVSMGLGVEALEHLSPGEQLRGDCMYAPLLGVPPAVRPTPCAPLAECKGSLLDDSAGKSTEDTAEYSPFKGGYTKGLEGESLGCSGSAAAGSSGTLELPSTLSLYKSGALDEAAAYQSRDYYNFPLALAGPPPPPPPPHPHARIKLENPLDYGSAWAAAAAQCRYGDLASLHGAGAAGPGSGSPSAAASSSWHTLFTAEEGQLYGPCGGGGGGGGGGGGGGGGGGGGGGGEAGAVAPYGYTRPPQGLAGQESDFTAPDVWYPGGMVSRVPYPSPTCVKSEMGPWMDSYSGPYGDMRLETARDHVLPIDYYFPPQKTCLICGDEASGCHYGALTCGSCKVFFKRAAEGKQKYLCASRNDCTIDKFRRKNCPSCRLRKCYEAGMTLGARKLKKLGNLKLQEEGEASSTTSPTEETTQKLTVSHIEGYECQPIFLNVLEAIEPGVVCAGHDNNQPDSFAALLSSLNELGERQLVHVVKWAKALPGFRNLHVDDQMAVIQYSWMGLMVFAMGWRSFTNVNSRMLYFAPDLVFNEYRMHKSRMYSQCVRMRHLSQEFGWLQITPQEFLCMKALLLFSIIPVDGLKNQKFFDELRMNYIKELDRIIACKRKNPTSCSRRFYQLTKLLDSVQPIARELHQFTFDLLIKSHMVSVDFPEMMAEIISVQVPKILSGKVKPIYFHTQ

`Cc1cccc2nccnc12`: the outcome in [1], in assay [5], in [6] and in [7] was inactive. In addition, the Potency result in [2], in assay [3] and in assay [4] was “inactive” in each case.

Regarding `CCCCCCCCCCl`, the call in assay [1], in assay [8] and in assay [5] was inactive. Besides, the Potency entry in assay [2], in assay [3] and in assay [4] was “inactive” throughout.

Turning to `CCCN1C[C@H](CSC)C[C@@H]2c3cccc4[nH]cc(c34)C[C@H]21`, the compound was called inactive in assay [1], in assay [5], in assay [6] and in assay [7]. Moreover, the Potency entry in assay [9] and in assay [3] was “inactive” each time.

Take `C[C@@H]1O[C@@H](O[C@@H]2[C@@H](O)[C@H](OCCc3ccc(O)c(O)c3)O[C@H](CO[C@@H]3O[C@H](CO)[C@@H](O)[C@H](O)[C@H]3O)[C@H]2OC(=O)/C=C/c2ccc(O)c(O)c2)[C@H](O)[C@H](O)[C@H]1O`: the call in assay [1] and in assay [5] was inactive. The Potency result in [9] and in [4] was “inactive” each time.

For the compound `COc1ccc(C2CNC(=O)C2)cc1OC1CCCC1` (stereo unspecified), the compound was classed as inactive in assay [1], in [5] and in assay [7]. Moreover, the Potency entry in [2], in [3] and in assay [4] was “inactive” throughout.

Take `COC(=O)C1CC(=O)C(C(=O)OC)CC1=O` (stereo unspecified): in [1], the activity change is -2.11% [at 8.39 µM]. In assay [9], the activity change, negative = inhibition was 0.93% [at 8.39 µM]. Also, the activity change, negative = cytotoxicity is 2.46% [at 8.39 µM] in [3] and 5.88% [at 8.39 µM] in [5]. The cAMP activity change in assay [7] was 2.64% [at 8.39 µM].

As to `O=C(O)Cc1cn(-c2ccccc2)nc1-c1ccc(Cl)cc1`, the outcome in assay [1], in assay [5], in [6] and in assay [7] was inactive. The Potency entry in [9] and in assay [3] was “inactive” in each case.

With `C=CC(OCC)OCC`, the result in assay [1], in [8] and in assay [5] was inactive. For the same compound, the Potency result in [2], in [3] and in assay [4] was “inactive” each time.

Turning to `O=C(CCNNC(=O)c1ccncc1)NCc1ccccc1`, the compound was classed as inactive in assay [1], in assay [5], in assay [6] and in [7]. In addition, the Potency result in [9] and in assay [3] was “inactive” throughout.

Consider `Nc1ccc2cc(S(=O)(=O)O)cc(O)c2c1`, for which the compound was called inactive in assay [1], in [5] and in [6]. In addition, the Potency entry in assay [9] and in assay [10] was “inactive” throughout.

With `O=C1c2cccc3c2[C@H](CCC3)CN1[C@@H]1CN2CCC1CC2`, the result in assay [1], in assay [5] and in assay [7] was inactive. In addition, the Potency entry in assay [3] is “inactive”.

Turning to `COP(=O)(OC)OC(c1ccc(Cl)cc1)P(=O)(OC)OC` (stereo unspecified), the result in assay [1], in assay [5], in [6] and in assay [7] was inactive. The Potency entry in assay [3] and in assay [4] was “inactive” in each case.

For the compound `On1nnc2ccccc21`, the compound was classed as inactive in [1], in assay [6] and in [7]. In addition, the Potency result in [9] and in assay [3] was “inactive” in each case.

In the case of `CC(=C(CCOC(=O)C(C)C)SSC(CCOC(=O)C(C)C)=C(C)N(C=O)Cc1cnc(C)nc1N)N(C=O)Cc1cnc(C)nc1N`, the compound was called inactive in assay [1], in [8], in [5], in assay [6] and in [7]. For the same compound, the Potency entry in assay [2], in [3] and in assay [4] was “inactive” throughout.

For `C[Si](C)=O`, the activity change in assay [1] was 0.132% [at 8.39 µM]. Besides, the activity change, negative = inhibition in assay [9] was 4.44% [at 8.39 µM]. The results for the activity change, negative = cytotoxicity in [3] and in assay [5] were -1.72% [at 8.39 µM] and 0.879% [at 8.39 µM], respectively. Moreover, in [7], the cAMP activity change is -4.18% [at 8.39 µM].

Consider `O=C(O)Cc1ccc(Cl)cc1Cl`, for which the result in assay [1], in assay [8], in [5], in assay [6] and in [7] was inactive. Further, the Potency result in assay [2], in [3], in assay [4] and in assay [10] was “inactive” each time.

In the case of `Brc1ccc(-c2ccccc2)cc1`, the call in assay [1], in [5] and in assay [7] was inactive. Besides, the Potency result in assay [3] is “inactive”.

In the case of `CC(=O)Nc1ccc(S(=O)(=O)Nc2ccc([N+](=O)[O-])cc2)cc1`, the call in [1], in assay [5] and in [6] was inactive. The Potency in [3] was 23.7 µM (active). Moreover, the Potency entry in assay [4] was “inactive”.

For `O=C(c1ccc(O)cc1)c1ccc(O)c(O)c1O`, the call in assay [1] and in assay [5] was inactive. For the same compound, in assay [2], the Potency is 15.4 µM (active). Moreover, the Potency entry in assay [4] was “inactive”.

Regarding `COc1cc2c(cc1OC)[C@@H]1CC(=O)[C@@H](CC(C)C)CN1CC2`, the result in assay [1] and in assay [5] was inactive. Moreover, the Potency entry in [2], in assay [3] and in assay [4] was “inactive” in each case.

Turning to `CC(C)(C)c1cc(CCC(=O)NN)cc(C(C)(C)C)c1O`, the call in assay [1], in assay [5] and in assay [7] was inactive. The Potency result in assay [9] and in assay [3] was “inactive” throughout.

Regarding `CCCC/C=C/C=C\C=O`, the compound was classed as inactive in [1], in assay [5], in assay [6] and in [7]. Also, the Potency result in [3] and in assay [10] was “inactive” each time.

As for `O=C(O)C(=O)Cc1ccccc1`, the compound was classed as inactive in [1], in assay [8], in [5], in [6] and in [7]. For the same compound, the Potency entry in assay [3], in assay [4] and in assay [10] was “inactive” throughout.

With `CCCCCCOc1ccccc1C(N)=O`, the compound was called inactive in assay [1] and in assay [5]. Besides, the Potency result in [4] is “inactive”.

As to `CC(=O)/C=C/C1C(C)=CCC(C)C1(C)C` (stereo unspecified), the outcome in assay [1], in assay [8], in assay [5], in assay [6] and in assay [7] was inactive. Besides, the Potency result in [2], in assay [3] and in assay [4] was “inactive” each time.

Turning to `O=C1c2ccccc2C(=O)N1CCl`, the compound was called inactive in [1] and in [5]. Besides, the Potency entry in assay [3], in assay [4] and in assay [10] was “inactive” each time.

On to `COc1ccc2c(c1OC)C(=O)O[C@@H]2[C@H]1c2c(cc3c(c2OC)OCO3)CCN1C`, for which the result in assay [1] and in [5] was inactive. Besides, in assay [4], the Potency entry was “inactive”.

With `NCCN1CCOCC1`, the result in assay [1], in assay [8], in assay [5] and in [7] was inactive. For the same compound, the Potency entry in assay [3] and in assay [4] was “inactive” in each case.

Values taken from PubChem BioAssay (Tox21).
